This note sets out measurements from PubChem BioAssay (EPA / NIEHS).

A structure can be active in one record and inactive in another. Activity calls are given as the source filed them. Rule for the calls: active = hit-call score of the fitted dose curve at least 0.9, where 1 is the maximum; inactive = score below 0.9.

Read-out in assay [1]: Interferon-inducible T-cell alpha chemoattractant (ITAC), CXCL11 (gene 6373)
Put plainly: BSK_BE3C_ITAC: BioMAP Diversity Plus: BE3C Assay for Interferon-inducible T-cell alpha chemoattractant (ITAC) Biomarker Activity (AID 2284279). Particulars: primary human bronchial epithelial cells. An outline of the steps:
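Steps: dose human bronchial epithelial cells with chemical; incubate 24 h; measure I-TAC by ELISA; fit endpoint in positive direction against DMSO control. Cytotoxicity was checked in parallel cultures by SRB staining at harvest.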

Read-out in assay [2]: Interleukin-8 (IL8), CXCL8 (gene 3576)
Put plainly: BSK_BE3C_IL8: BioMAP Diversity Plus: BE3C Assay for Interleukin-8 (IL8) Biomarker Activity (AID 2284280). Particulars: primary human bronchial epithelial cells. A digest of the protocol:
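ELISA read-out of IL-8 in human lung bronchial epithelial primary cell cultures, 24 h post-dosing; endpoint analysed as signal increase relative to DMSO baseline.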

Read-out in assay [3]: Epidermal growth factor receptor (EGFR), EGFR (gene 1956)
Put plainly: BSK_BE3C_EGFR: BioMAP Diversity Plus: BE3C Assay for Epidermal growth factor receptor (EGFR) Biomarker Activity (AID 2284281). Particulars: primary human bronchial epithelial cells. A digest of the protocol: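 Primary human lung bronchial epithelial cells; compound, 24 h; EGFR measured by ELISA; positive-direction fit vs DMSO baseline.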

Read-out in the next assay: KRT18 (gene 3875)
Put plainly: BSK_BE3C_Keratin818: BioMAP Diversity Plus: BE3C Assay for Keratin 818 Biomarker Activity (AID 2284282). The note with it: primary human bronchial epithelial cells. An outline of the steps: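 Chemicals are added to human lung bronchial epithelial primary cells (BE3C system) and incubated 24 h. Keratin 8/18 is then measured by ELISA, with parallel SRB total-protein staining gauging overt cytotoxicity.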

Read-out in assay [4]: Matrix Metallopeptidase 9 (MMP9), MMP9 (gene 4318)
Put plainly: BSK_BE3C_MMP9: BioMAP Diversity Plus: BE3C Assay for Matrix Metallopeptidase 9 (MMP9) Biomarker Activity (AID 2284283). The note with it: primary human bronchial epithelial cells. A digest of the protocol: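 Human primary bronchial epithelial cells in the BE3C system were dosed with compound for 24 h. MMP-9 was measured by ELISA, and the positive-direction response was fitted relative to DMSO as baseline. Parallel SRB staining gauged cytotoxicity.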

Read-out in assay [5]: Plasminogen activator inhibitor-1 (PAI1), SERPINE1 (gene 5054)
Put plainly: BSK_CASM3C_PAI1: BioMAP Diversity Plus: CASM3C Assay for Plasminogen activator inhibitor-1 (PAI1) Biomarker Activity (AID 2284284).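 Note: PAI-1 protein level measured by ELISA 24 h after dosing.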 Particulars: primary human coronary artery smooth muscle cells.

Read-out in assay [6]: Monocyte Chemoattractant Protein-1 (MCP1), CCL2 (gene 6347)
Put plainly: BSK_hDFCGF_MCP1: BioMAP Diversity Plus: hDFCGF Assay for Monocyte Chemoattractant Protein-1 (MCP1) Biomarker Activity (AID 2284285). The note with it: primary human foreskin fibroblasts. An outline of the steps:
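Human foreskin fibroblasts (hDFCGF system) were exposed to compound and secreted MCP-1 was measured by ELISA after 24 hours. Activity was fitted relative to DMSO. Cytotoxicity was checked by SRB total-protein staining in parallel cultures.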

Read-out in assay [7]: Vascular cell adhesion molecule 1 (VCAM1), VCAM1 (gene 7412)
Put plainly: BSK_IMphg_VCAM1: BioMAP Diversity Plus: IMphg Assay for Vascular cell adhesion molecule 1 (VCAM1) Biomarker Activity (AID 2284286). Particulars: primary human endothelial cells with macrophages. A digest of the protocol: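 Human venular endothelial cells co-cultured with macrophages; VCAM-1 quantified by ELISA 24 h after dosing, fitted in the positive direction against DMSO. Cytotoxicity was checked in parallel cultures by SRB total-protein staining (0.1% SRB after 10% TCA fixation, 560 nm).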

Read-out in assay [8]: Intercellular Adhesion Molecule 1 (ICAM1), ICAM1 (gene 3383)
Put plainly: BSK_hDFCGF_ICAM1: BioMAP Diversity Plus: hDFCGF Assay for Intercellular Adhesion Molecule 1 (ICAM1) Biomarker Activity (AID 2284287). Particulars: primary human foreskin fibroblasts. A digest of the protocol:
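Primary human foreskin fibroblasts (hDFCGF system) dosed with chemical; ICAM-1 quantified by ELISA at 24 h relative to DMSO. Parallel SRB total-protein staining to assess overt cytotoxicity.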

Read-out in the next assay: CD40, CD40 (gene 958)
Put plainly: BSK_IMphg_CD40: BioMAP Diversity Plus: IMphg Assay for CD40 Biomarker Activity (AID 2284288). Particulars: primary human endothelial cells with macrophages. A digest of the protocol:
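Venular endothelial cells co-cultured with macrophages (human primary), CD40 measured by ELISA 24 h after dosing. Positive-direction fit vs DMSO baseline; cytotoxicity tracked by SRB total-protein staining in parallel cultures.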

Consider `FC(F)C(F)(F)COCC1CO1` (configuration not stated), for which the result (in assay [1]; in assay [2]; in assay [3]; with KRT18 (gene 3875); in assay [4]; in [5]) was inactive. Moreover, the outcome in assay [6] is “inactive”; in assay [7], “inactive”; in [8] it was “inactive”; in the assay with CD40, CD40 (gene 958) it was “inactive”.
Turning to `FC(F)(F)COC(OCC(F)(F)F)OCC(F)(F)F`, the result (in assay [1]; in [2]; in assay [3]; with KRT18 (gene 3875); in assay [4]; in assay [5]) was inactive. The outcome was “inactive” in [6]; “inactive” in assay [7]; “inactive” in [8]; “inactive” in the assay with CD40, CD40 (gene 958).
With `C[Si](C)(C)C(F)(F)C(F)(F)C(F)(F)F`, the outcome (in [1]; in assay [2]; in [3]; with KRT18 (gene 3875); in [4]; in assay [5]) was inactive. In addition, the outcome in [6] was “inactive”; in assay [7], “inactive”; in assay [8], “inactive”; with CD40, CD40 (gene 958), “inactive”.
As a reminder, the AC50 is the midpoint of the concentration-response curve, whichever way the signal moves. On to `FC(F)(F)C(F)(F)C(F)(F)C(F)(F)C(F)(F)C(F)(F)I`, for which the outcome (in assay [1]; in assay [2]; in assay [3]; with KRT18 (gene 3875); in assay [4]; in assay [5]) was inactive. In addition, the outcome was “inactive” in assay [6]; “inactive” in assay [7]; “inactive” in assay [8]; “inactive” with CD40, CD40 (gene 958). The AC50 in assay [6] was 28.2 µM (active).
With `NCC(F)(F)C(F)(F)C(F)(F)C(F)(F)F`, the outcome (in assay [1]; in assay [2]; in assay [3]; with KRT18 (gene 3875); in [4]; in assay [5]) was inactive. For the same molecule, the outcome in assay [6] was “inactive”; in assay [7] it was “inactive”; in assay [8], “inactive”; with CD40, CD40 (gene 958) it was “inactive”.
Consider `OCCC(F)(F)C(F)(F)C(F)(F)C(F)(F)F`, for which the outcome (in assay [1]; in assay [2]; in assay [3]; with KRT18 (gene 3875); in assay [4]; in [5]) was inactive. Moreover, the outcome in assay [6] is “inactive”; in assay [7], “inactive”; in assay [8], “inactive”; in the assay with CD40, CD40 (gene 958), “inactive”.
For the molecule `O=S(=O)(O)CCC(F)(F)C(F)(F)C(F)(F)C(F)(F)C(F)(F)C(F)(F)F`, the result (in [1]; in assay [2]; in [3]; in the assay with KRT18 (gene 3875); in assay [4]; in assay [5]) was inactive. Moreover, the outcome was “inactive” in [6]; “inactive” in assay [7]; “inactive” in [8]; “inactive” with CD40, CD40 (gene 958).
`O=C(Cl)C(F)(F)C(F)(F)C(F)(F)C(=O)Cl`: the outcome (in assay [1]; in assay [2]; in [3]; with KRT18 (gene 3875); in [4]; in [5]) was inactive. The outcome is “inactive” in assay [6]; “inactive” in assay [7]; “inactive” in assay [8]; “inactive” in the assay with CD40, CD40 (gene 958).
With `OC(O)(C(F)C(O)(O)C(F)(F)F)C(F)(F)F`, the result (in assay [1]; in assay [2]; in [3]; with KRT18 (gene 3875); in assay [4]; in assay [5]) was inactive. The outcome in assay [6] was “inactive”; in [7] it was “inactive”; in assay [8], “inactive”; with CD40, CD40 (gene 958), “inactive”. The AC50 in assay [2] was 22 µM (active).
With `FC(F)=C(F)C(F)(F)C(F)(F)C(F)(F)C(F)(F)C(F)(F)C(F)(F)F`, the outcome (in [1]; in assay [2]; in [3]; in the assay with KRT18 (gene 3875); in assay [4]; in assay [5]) was inactive. The outcome in assay [6] was “inactive”; in [7] it was “inactive”; in [8] it was “inactive”; with CD40, CD40 (gene 958), “inactive”.
